This note sets out measurements from PubChem BioAssay (EPA / NIEHS).

Broadly, the AC50 is the concentration at which the activity in the assay is half-maximal.

Assay [1] is described as follows: CCTE_Deisenroth_AIME_384WELL_CTox_Active: Cytotoxicity Assessment (CTOX) in CCTE's 384-well Estrogen Receptor Transactivation Assay with AIME metabolic competence (metabolism positive), Deisenroth Lab (AID 2284037; active = hit-call score of the fitted dose curve at least 0.9, where 1 is the maximum;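 also: chemicals first conditioned 2 h by alginate-bound induced rat liver S9 before cells; activity means signal loss indicating cell death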). A digest of the protocol: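 Chemicals pre-incubated 2 hours with alginate-immobilised phenobarbital/beta-naphthoflavone-induced male Sprague Dawley rat liver S9, then conditioned medium applied 24 hour to VM7Luc4E2 cells. Viability by fluorogenic protease substrate; 10-point series 0.002 - 200 uM.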

In assay [2] the target is Estrogen receptor (Homo sapiens) (UniProt P03372). As to the kind of experiment: CCTE_Deisenroth_AIME_384WELL_LUC_Inactive: CCTE's 384-well Estrogen Receptor Transactivation Assay without AIME metabolic competence (ERTA luciferase; metabolism negative), Deisenroth Lab (AID 2284038; active = hit-call score of the fitted dose curve at least 0.9, where 1 is the maximum;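 also: VM7Luc4E2 breast cells given medium preincubated 2 h with S9-free microspheres; hits raise estrogen receptor luciferase signal so potencies reflect agonists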). A digest of the protocol: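 VM7Luc4E2 ER transactivation, luciferase bioluminescence after 24 h, using medium pre-incubated 2 h with S9-free alginate microspheres. Concentrations 0.002–200 uM; gain of signal fitted relative to 17beta-estradiol.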
Estrogen receptor (Homo sapiens), sequence (P03372 whole entry, looked up): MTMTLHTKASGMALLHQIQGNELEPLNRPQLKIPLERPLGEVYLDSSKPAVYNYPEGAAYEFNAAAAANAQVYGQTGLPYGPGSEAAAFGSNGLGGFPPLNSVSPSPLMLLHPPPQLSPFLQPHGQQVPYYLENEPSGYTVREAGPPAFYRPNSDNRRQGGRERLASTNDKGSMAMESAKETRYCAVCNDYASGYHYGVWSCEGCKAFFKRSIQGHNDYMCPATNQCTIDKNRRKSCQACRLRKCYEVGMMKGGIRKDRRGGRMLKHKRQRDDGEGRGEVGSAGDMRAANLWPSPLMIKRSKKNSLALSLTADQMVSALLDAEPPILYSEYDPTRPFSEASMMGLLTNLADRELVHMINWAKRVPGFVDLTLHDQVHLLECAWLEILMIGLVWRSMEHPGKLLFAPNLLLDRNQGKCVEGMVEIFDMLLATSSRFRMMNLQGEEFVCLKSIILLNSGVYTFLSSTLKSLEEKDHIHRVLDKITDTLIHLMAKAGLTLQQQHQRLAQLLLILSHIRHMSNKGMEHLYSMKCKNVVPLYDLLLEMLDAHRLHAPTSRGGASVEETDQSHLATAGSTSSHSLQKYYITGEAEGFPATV

The target is the same in assay [3]. As to the kind of experiment: CCTE_Deisenroth_AIME_384WELL_LUC_Shift: CCTE's 384-well Estrogen Receptor Transactivation Assay with AIME metabolic competence data shift (ERTA luciferase; difference in metabolism positive and negative), Deisenroth Lab (AID 2284041).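 Also: shift is response with S9 minus without S9 so positive means metabolism raised ER signal.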 A digest of the protocol: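 Chemicals (0.002–200 uM, 10 points) pre-incubated 2 h with alginate-encapsulated induced male Sprague Dawley rat liver S9 or S9-free, then medium applied 24 h to VM7Luc4E2 cells; luciferase. Endpoint is per-concentration difference, S9-positive minus negative.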

Assay [4] in a line: CCTE_Shafer_MEA_dev_firing_rate_mean: CCTE's Neural Network Formation Assay for Mean Firing Rate, Shafer Lab (AID 2284031).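 As to AC50: curve fitted for loss of firing so AC50 reflects decreased mean firing rate.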 In short, it runs like this:
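Steps: seed rat cortical cells (1.5 x 10^5/well) with laminin on PEI-coated MEA; dose day 0; record DIV 5/7/9/12, full media and compound exchange after DIV 5 and 9 recordings; compute well-mean firing rate AUC.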

A short description of assay [5]: CCTE_Shafer_MEA_dev_per_burst_spike_percent: CCTE's Neural Network Formation Assay for Percent of Spikes in a Burst, Shafer Lab (AID 2284032).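 As to AC50: fitted as a decrease in burst spike percentage below DMSO baseline.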 In short, it runs like this: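 Value is trapezoidal AUC over recordings on days 5, 7, 9 and 12 of the well-mean fraction of spikes falling in single-electrode bursts; rat cortical cultures exposed continuously from plating, treatment renewed DIV 5 and 9, fitted downward against DMSO.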

Assay [6] in a line: CCTE_Shafer_MEA_dev_active_electrodes_number: CCTE's Neural Network Formation Assay for Number of Active Electrodes, Shafer Lab (AID 2284040; active = hit-call score of the fitted dose curve at least 0.9, where 1 is the maximum;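 as to AC50: potency for loss of active electrodes versus DMSO so lower counts are hits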). In short, it runs like this:
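Counts electrodes per well firing at least 5 spikes/min, recorded on days 5, 7, 9 and 12 in rat cortical cultures dosed continuously from plating (treatment refreshed DIV 5, 9). Value is the area under the curve over recordings, fitted downward relative to DMSO.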

Assay [7] is described as follows: CCTE_Shafer_MEA_dev_burst_rate: CCTE's Neural Network Formation Assay for Burst Rate, Shafer Lab (AID 2284042).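 As to AC50: potency for loss of burst rate below DMSO control.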 In short, it runs like this: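 Exposure ran continuously over 12 days of network development in rat cortical cultures, with compound refreshed during full media changes on DIV 5 and 9. Single-electrode bursts per recording time, well-mean over active electrodes, trapezoidal AUC across days 5–12, fitted downward relative to DMSO.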

The nature of assay [8]: CCTE_Shafer_MEA_dev_bursting_electrodes_number: CCTE's Neural Network Formation Assay for Number of Bursting Electrodes, Shafer Lab (AID 2284043; active = hit-call score of the fitted dose curve at least 0.9, where 1 is the maximum;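 as to AC50: potency is for loss of bursting electrodes relative to DMSO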). A digest of the protocol: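 Rat cortical primary neurons, 48-well MEA, 16 electrodes/well; dosing DIV 0–12, re-dosed with full media change DIV 5, 9. Recordings DIV 5/7/9/12, AxIS adaptive spike detector; bursting electrode = ≥1 burst/2 min. AUC across days; loss of signal vs DMSO.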

The nature of assay [9]: CCTE_Shafer_MEA_dev_per_burst_interspike_interval: CCTE's Neural Network Formation Assay for Burst Interspike Interval, Shafer Lab (AID 2284044). A digest of the protocol:
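Neurons from rat cortex plated onto PEI-coated MEA wells with laminin […] at 1.5 x 10^5 cells/well, then treated from day 0. Media and compound fully replaced on DIV 5 and 9. Extracellular spontaneous firing recorded four times; interspike interval per burst summarised as AUC.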

Assay [10] is described as follows: CCTE_Shafer_MEA_dev_burst_duration_mean: CCTE's Neural Network Formation Assay for Mean Burst Duration, Shafer Lab (AID 2284045). In short, it runs like this: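 Rat cortical cultures, 1.5 x 10^5 cells/well with laminin drop; continuous dosing days 0–12, media plus treatment refreshed DIV 5, 9. AxIS adaptive spike detection; mean single-electrode burst duration, AUC over four recordings, negative direction vs DMSO.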

Assay [11] is described as follows: CCTE_Shafer_MEA_dev_interburst_interval_mean: CCTE's Neural Network Formation Assay for Mean Interburst Interval, Shafer Lab (AID 2284046).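 Also: curve fitted for decrease in interburst interval relative to DMSO.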 A digest of the protocol: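 Primary rat cortical neurons on PEI-coated 48-well MEA plates (laminin added with cells at plating) (16 electrodes/well), exposed from plating day 0 with renewal at DIV 5 and 9. Mean inter-burst interval averaged over bursting electrodes, AUC across days 5, 7, 9, 12; DMSO baseline.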

Assay [12] can be described thus: CCTE_Shafer_MEA_dev_inter_network_spike_interval_mean: CCTE's Neural Network Formation Assay for Mean Inter-network Spike Interval, Shafer Lab (AID 2284047). In short, it runs like this: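 Mean time between consecutive network-spike peaks, recorded extracellularly (adaptive spike detection) on DIV 5, 7, 9 and 12, summarized as trapezoidal AUC. Rat cortical cultures on MEAs dosed continuously days 0–12, re-dosed at feeds; loss-of-signal fit relative to DMSO.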

Assay [13] in a line: CCTE_Shafer_MEA_dev_network_spike_number: CCTE's Neural Network Formation Assay for Number of Network Spikes, Shafer Lab (AID 2284048).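 Also: synchronized bursts across electrodes counted on days 5 7 9 12 and integrated as AUC.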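 As to AC50: fit as a loss of signal meaning fewer network spikes than DMSO.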 In short, it runs like this:
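Rat cortical primary cultures on 48-well MEA (16 electrodes/well); continuous exposure DIV 0–12, full medium and treatment exchange DIV 5, 9. Readout: network spike count, AxIS adaptive detection, recordings DIV 5/7/9/12 collapsed to AUC; loss-of-signal fit, DMSO baseline.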

A short description of assay [14]: CCTE_Shafer_MEA_dev_network_spike_peak: CCTE's Neural Network Formation Assay for Mean Number of Electrodes in Network Spike, Shafer Lab (AID 2284049).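 As to AC50: fitted for loss of signal meaning fewer electrodes in network spikes than DMSO.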 A digest of the protocol: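 Network-spike peak electrode count from recordings on days 5, 7, 9 and 12 was combined as trapezoidal area under the curve. Rat cortical cultures were treated continuously from plating, with compound renewed at each feed (DIV 5, 9); fits versus DMSO.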

A short description of assay [15]: CCTE_Shafer_MEA_dev_network_spike_duration_std: CCTE's Neural Network Formation Assay for Standard Deviation of Network Spike Duration, Shafer Lab (AID 2284052).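 Also: hits are decreases in network spike duration SD versus DMSO vehicle.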 A digest of the protocol:
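Network spike duration variability was collapsed across recordings on days 5, 7, 9 and 12 by trapezoidal area-under-curve and fitted downward against DMSO. Cultures were rat cortical neurons on PEI-coated MEA plates, dosed continuously from plating, refed with compound DIV 5/9.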

A short description of assay [16]: CCTE_Shafer_MEA_dev_per_network_spike_spike_number_mean: CCTE's Neural Network Formation Assay for Mean Number of Spikes in a Network Spike, Shafer Lab (AID 2284053).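 As to AC50: fitted as decrease in spikes per network spike relative to DMSO.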 In short, it runs like this: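 Mean spike count within each network spike, taken in a 0.05 s window at its peak, was recorded on days 5, 7, 9 and 12 and integrated as trapezoidal area under the curve. Rat cortical cultures on MEA plates received continuous compound from day 0, refreshed at medium changes on DIV 5 and 9.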

Assay [17] is described as follows: CCTE_Shafer_MEA_dev_per_network_spike_spike_percent: CCTE's Neural Network Formation Assay for Percent of Spikes in a Network Spike, Shafer Lab (AID 2284054). A digest of the protocol:
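Read-out: percent of spikes falling in a 0.05 s window at network-spike peak, from spontaneous MEA recordings on days 5, 7, 9 and 12; trapezoidal AUC; loss of signal versus DMSO. Rat cortical cultures, compound present throughout.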

Records with an inconclusive call do not appear. Activity calls are given as the source filed them. The calls were made as follows, unless noted: active = hit-call score of the fitted dose curve at least 0.9, where 1 is the maximum; inactive = score below 0.9.

Turning to `NCCO`, the outcome in [1], in [2] and in assay [3] was inactive.
With `Nc1ccc2c(c1)C(=O)c1ccccc1C2=O`, the result in assay [1] was inactive. The concentration at half-maximal activity (AC50) is 11200 nM (active) in [2] and 3510 nM (active) in assay [3].
`CN1CCCC1=O`: the call in assay [1], in assay [2] and in assay [3] was inactive.
As for `FC(F)(F)C(F)(F)C(F)(F)C(F)(F)C(F)(F)C(F)(F)CCI`, the call in [4], in [5], in assay [6], in assay [7], in [8] and in assay [9] was inactive. Further, the compound was called inactive in assay [10], in [11], in assay [12], in assay [13], in assay [14] and in assay [15]. In addition, the outcome in assay [16] and in assay [17] was inactive.
In the case of `CC(C)c1ccc(C(=O)N=C(N)N)cc1S(C)(=O)=O`, the compound was classed as inactive in assay [4], in assay [5], in assay [6], in [7], in assay [8] and in assay [9]. The compound was called inactive in [10], in [11], in assay [12], in [13], in assay [14] and in assay [15]. In addition, the outcome in assay [16] and in assay [17] was inactive.
With `Cc1cccc([N+](=O)[O-])c1C`, the outcome in [1], in assay [2] and in [3] was inactive.
As to `Cc1ccc(N(C)C)cc1`, the result in assay [1], in assay [2] and in assay [3] was inactive.
Take `O=c1[nH]cc(F)c(=O)[nH]1`: the AC50 in [4] was 4240 nM (active); in [5] it was 1470 nM (active); in assay [6] it was 2590 nM (active); in assay [7] it was 1580 nM (active); in assay [8], 1390 nM (active); in [11] it was 2820 nM (active). The concentration at half-maximal activity (AC50) in assay [13] is 974 nM (active); in assay [14], 1200 nM (active); in assay [15], 2010 nM (active); in assay [16], 913 nM (active); in assay [17], 607 nM (active). For the same compound, the compound was called inactive in assay [2], in [3], in [9], in [10] and in assay [12].
